Screening results (PubChem BioAssay)
Sampled rows, rich in hits. Any-hit rate of the full collection: about 21%.
RORgamma inh: qHTS for inhibitors of ROR gamma transcriptional activity. Nuclear receptor ROR-gamma (Mus musculus), P51450. Drosophila S2 Gal4-RORgamma UAS-luciferase reporter, 20 h. Potency, µM (top dose mostly 53.6 µM), for the others: at the top dose activity change, negative = inhibition, usual class: inhibitors. 5.4% of 310,000 active. AID 2551, 2010; further: potency means the concentration at half of the fitted maximal effect; nearly all actives have a fitted effect of over 60% in size
Target sequence (P51450 whole entry, looked up, the tested form may be a part): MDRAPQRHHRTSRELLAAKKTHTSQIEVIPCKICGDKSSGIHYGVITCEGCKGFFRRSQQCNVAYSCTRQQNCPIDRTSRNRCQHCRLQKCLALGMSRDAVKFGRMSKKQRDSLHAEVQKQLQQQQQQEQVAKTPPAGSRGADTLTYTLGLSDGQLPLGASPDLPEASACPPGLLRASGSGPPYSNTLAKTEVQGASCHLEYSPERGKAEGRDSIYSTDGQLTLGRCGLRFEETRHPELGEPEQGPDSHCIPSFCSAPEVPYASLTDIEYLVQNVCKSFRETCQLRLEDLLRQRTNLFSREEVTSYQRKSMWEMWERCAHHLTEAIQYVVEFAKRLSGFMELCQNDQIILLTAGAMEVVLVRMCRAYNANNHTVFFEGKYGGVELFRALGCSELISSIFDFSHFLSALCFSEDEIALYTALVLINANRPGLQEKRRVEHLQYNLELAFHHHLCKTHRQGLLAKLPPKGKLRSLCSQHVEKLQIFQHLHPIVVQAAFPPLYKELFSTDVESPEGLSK
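In this cell-based reporter format, copper sulfate (700 uM final) drives Gal4–ROR gamma fusion expression from a metallothionein promoter in Drosophila Schneider cells; compounds preincubated 1 hr, reporter read after 20 hr at ambient temperature.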
TDP1 cell noCPT: qHTS for Inhibitors of human tyrosyl-DNA phosphodiesterase 1 (TDP1): qHTS in cells in absence of CPT. DT40 Tdp1-/- hTDP1 cells, no CPT, ATP luminescence, 48 h. Potency, µM (titrated, usually from 46.2 µM), for inactives: top-dose activity change, negative = growth inhibition, usual class: inhibitors. 15% of 420,000 active; further: potency means the concentration at half of the fitted maximal effect; nearly all actives have a fitted effect of over 55% in size
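Growth of hTDP1-complemented DT40 Tdp1-knockout cells is measured by ATP luminescence after at least 48 hr compound exposure at 37 °C, with DMSO substituting for the 20 nM CPT used in the parallel screen.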
DT40 TDP1 CPT: qHTS for Inhibitors of human tyrosyl-DNA phosphodiesterase 1 (TDP1): qHTS in cells in presence of CPT; 12% of 420,000 active; Potency, µM (series often up to 46.2 µM), for the others: top-dose activity change, negative = growth inhibition, actives largely listed as inhibitors; chicken DT40 Tdp1-/-;hTDP1 cells + 20 nM CPT, ATP luminescence, 48 h; AID 686979, 2013; further: potency means the concentration at half of the fitted maximal effect; nearly all actives have a fitted effect of over 55% in size
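Cell growth measured by CellTiter-Glo luminescence after a minimum 48 h, 37 C compound exposure with 20 nM CPT in Tdp1-knockout DT40 cells stably expressing hTDP1, seeded 400/well; qHTS titration format.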
IL-1B inflam inh: qHTS for Inhibitors of Inflammasome Signaling: IL-1-beta AlphaLISA Primary Screen; THP-1 LPS/ATP IL-1B secretion, AlphaLISA, 16 h; stronger effect = lower value; activity change, % at 57.5 µM; 4.7% of 360,000 active; AID 743279, 2014; in the data active means activity change below about -50%; inconclusive means mostly about -30% to -49%
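THP-1 cells pretreated 1 hr with compounds (up to 57.5 uM final), then stimulated with LPS (250 ng/mL final) plus ATP (1.25 mM final); secreted IL-1B measured by AlphaLISA after 16 hr, decreased signal indicating inhibition.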
Gal4-VP16 FLuc: VP16 counterscreen qHTS for inhibitors of ROR gamma transcriptional activity; Drosophila S2 Gal4-VP16 UAS-luciferase, luminescence, 20 h; Potency, µM (titrated, usually from 53.6 µM), for inactives: top-dose activity, negative = inhibition, actives largely listed as inhibitors; AID 2546, 2010; 3.5% of 310,000 active;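 further: Gal4-VP16 expression switched on by copper sulfate through the metallothionein promoter; potency means the concentration at half of the fitted maximal effect; nearly all actives have a fitted effect of over 50% in size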
ELG1 DNA repair: qHTS screen for small molecules that inhibit ELG1-dependent DNA repair in human embryonic kidney (HEK293T) cells expressing luciferase-tagged ELG1; 2.3% of 330,000 active; AID 504467, 2011; Potency, µM (doses to about 46.1 µM), for inactives: top-dose activity change, negative = inhibition, hits mostly inhibitors; HEK293T ELG1-luciferase reporter, luminescence, 16 h; DNA damage induced by 5-fluorouridine; further: potency means the concentration at half of the fitted maximal effect; nearly all actives have a fitted effect of over 55% in size
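Reporter activity after DNA damage by 5-fluorouridine is monitored. Compound-treated cells incubate 16 hr at 37 °C, then ONE-Glo is added for 30 min before luminescence reading.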
Starred values were filed as active, the others as inactive; i = inactive; ? = inconclusive; . = no result shown; [ ] = remark or other dose. Unless noted, the call rests on the fitted dose curve; in most records, active means well fitted curve in the direction sought with a large enough effect; inconclusive means small, poorly fitted or top-dose-only effect, or another doubt; inactive means no such curve, though single readings can be large; an effect the other way counts as inactive or inconclusive. On the % scale 0 is the no-effect control and ±100 the full control effect.

SMILES	RORgamma inh	TDP1 cell noCPT	DT40 TDP1 CPT	IL-1B inflam inh	Gal4-VP16 FLuc	ELG1 DNA repair
Cc1cc(C)c(NC(=O)Cn2nnc(-c3nc(-c4ccncc4)no3)c2N)c(C)c1	.	-4%	0%	.	.	.
COc1ccc(N(CC(=O)Nc2cc(C)ccc2C)S(=O)(=O)c2c(C)nn(C)c2C)cc1	15%	26µM*	?	20	5%	-12%
CCOC(=O)[C@H](CCc1ccccc1)N[C@@H](C)C(=O)N1C(=O)N(C)C[C@H]1C(=O)O	0%	-7%	-2%	.	-10%	.
Cc1cccc(CCN2C(N(C)C)=NC[C@@H]2CC(C)C)c1	.	?	?	-1	.	-7%
CCOC(=O)C1=C(C)NC(=O)NC1c1cccc(OC)c1OCc1ccccc1Cl (stereo unspecified)	12%	?	8.2µM*	11	1%	-11%
COC(=O)C1CCN(Cc2ccc3c(c2)CN(C(=O)c2cc(C4CC4)on2)CCO3)CC1	.	-19%	16%[9.04 µM]	.	.	.
C/C1=C\CCC2C(/C=C(\C)CC1)OC(=O)C2CN1CCCCC1 (stereo unspecified)	11%	?	10µM*	.	8%	-10%
O=c1cc(CN(Cc2ccccc2)Cc2ccccc2)c2ccccc2o1	.	?	?	12	.	.
Cc1cccc(C)c1Cn1c(C)c(C(=O)NCCC#N)sc1=O	.	-5%	-6%	4	.	.
O=c1oc(-c2ccccc2Cl)nc2ccsc12	?	15µM*	?	48	4%	?
CSc1nc2[nH]c3c(c2c2ncnn12)CCCC3	?	?	15µM*	-13	2%	-7%
Cc1cc(O)c(C(=O)Cc2csc(C)n2)c(O)c1	24%	-20%	-7%	-15	-6%	?
CC1Sc2ccc(S(=O)(=O)CCC(=O)N(C)Cc3ccco3)cc2NC1=O (stereo unspecified)	5%	?	?	44	7%	-1%
COc1cc(=O)n2c(c1C(=O)NCc1ccco1)CCN(C(=O)c1cccnc1SC)CC2	.	-5%	12%[9.04 µM]	.	.	.
CC(C)CSc1nc(N)nc2c1ncn2C1OC(CO)C(O)C1O (stereo unspecified)	.	-4%	-9%	5	.	.
Cc1cccc(Cn2ccc(NC(=O)c3ccc4c(c3)OCO4)n2)c1	29%	-27%	8%	-52*	29%	-11%
CCOc1ccc(NC(=S)Nc2cccc3cnccc23)cc1	18µM*	?	?	28	?	-18%
CC(=O)NCc1ccc(C(=O)CCl)cc1	?	?	4.1µM*	-102*	?	?
CCOC(=O)CN(C(=O)COc1nc(-c2ccccc2)cc(C)c1C#N)c1ccccc1	-3%	?	-68%	20	0%	0%
CC1(C)CC2C1CC[C@]1(C)CCC3C(C(=O)O)CC(=O)O[C@]32C1 (stereo partly specified)	-4%	?	?	.	2%	.
Cc1ccc(/C=C/c2ccc3cccc(O)c3n2)s1	14µM*	16µM*	?	-16	?	?
S=c1[nH]cc(-c2ccccc2)n1-c1ccccc1Cl	3.5µM*	?	?	-10	7.1µM*	-4%
CCCCN(Cc1ccccc1)S(=O)(=O)c1cc(Br)cc2c1N(C(=O)C1CC1)CC2	.	9.2µM*	9.2µM*	.	.	.
O=C(CSc1nc2c(c(=O)[nH]1)CCCC2)Nc1ccccc1C(F)(F)F	.	4%	1%	.	.	.
CC(NC(=O)CSc1n[nH]c(-c2ccccc2Cl)n1)c1nc2ccccc2n1C (stereo unspecified)	.	-21%	-9%	.	.	.
SMILES	RORgamma inh	TDP1 cell noCPT	DT40 TDP1 CPT	IL-1B inflam inh	Gal4-VP16 FLuc	ELG1 DNA repair
COC(=O)[C@]12CCCCC=C1N(Cc1ccc(Cl)cc1Cl)C(=O)[C@H](CC(=O)NCC1CCCCC1)C2	.	18µM*	?	0	.	.
S=c1[nH]nc(Cc2cccc3ccccc23)n1-c1ccccc1	3.2µM*	?	?	17	7.1µM*	-4%
CC(=O)c1c(C)[nH]c(C(=O)NNC(=O)COc2cc(C)cc(C)c2)c1C	.	13%	-1%	15	.	0%
CCOc1ccc2nc(NCCNC(=O)c3cc(OC)c(OC)c(OC)c3)c(C#N)cc2c1	5%	?	-20%	-10	-11%	13µM*
CCCOc1cccc(-c2nn(-c3ccccc3)cc2/C=C(\C#N)C(=O)NCCCn2ccnc2)c1	-21%	?	?	-58*	?	?
Cc1cc(C(=O)N2CCC2(C)C(=O)NS(=O)(=O)c2cccc(Cl)c2)nn1C (stereo unspecified)	.	?	-22%	0	.	.
COc1ccc(C2SCC(=O)N2c2nnc(C34CC5CC(CC(C5)C3)C4)s2)cc1 (stereo unspecified)	-7%	?	?	2	3%	-14%
O=C(NC1CC1)c1cccc(NC(=O)C2CC2)c1	.	-11%	-3%	-4	.	.
O=c1c(S(=O)(=O)c2ccccc2)cn(Cc2ccc(F)cc2)c2cc(N3CCOCC3)c(F)cc12	.	15µM*	21µM*	.	.	.
O=C(O)c1cccc(N2C(=S)N=C(Nc3ccccc3)C23CCCCC3)c1	-1%	-1%	4%	0	16%[10 µM]	-2%
COc1cc(CNC(=O)c2cc(C(=O)NCc3cc(OC)cc(OC)c3)n(C)n2)cc(OC)c1	.	?	?	0	.	21µM*
Cc1noc(C)c1C(=O)N1CCC2(CCN(Cc3ccncc3)CC2)CC1	-14%	-14%	-12%	.	3%	.
CC1(C(=O)NS(=O)(=O)c2cccc(F)c2)CCN1C(=O)CC1CCCCC1 (stereo unspecified)	.	-12%	0%	32	.	.
CCN(CC)C(=O)c1sc2c(c1C)c(=O)n(-c1ccc(Cl)c(Cl)c1)c(=O)n2CC(=O)Nc1cccc(OC)c1	.	-8%	-21%	.	.	.
CC(=O)Nc1cccc(-c2ccnc3c2CC(C(=O)NCc2cccs2)O3)c1 (stereo unspecified)	.	0.65µM*	0.92µM*	47	.	.
